FLuc counter: qHTS profiling assay for firefly luciferase inhibitor/activator using purifed enzyme and Km concentrations of substrates (counterscreen for miR-21 project) | AID 588342, 2011 | Luciferin 4-monooxygenase (Photinus pyralis), P08659 | purified FLuc, Km substrates, luminescence inhibition | 360,000 compounds, 6.9% hits | Potency, µM (series often up to 57.5 µM), hits mostly inhibitors; also: nearly all actives have a fitted effect of over 55% in size
Target sequence (P08659 whole entry, looked up): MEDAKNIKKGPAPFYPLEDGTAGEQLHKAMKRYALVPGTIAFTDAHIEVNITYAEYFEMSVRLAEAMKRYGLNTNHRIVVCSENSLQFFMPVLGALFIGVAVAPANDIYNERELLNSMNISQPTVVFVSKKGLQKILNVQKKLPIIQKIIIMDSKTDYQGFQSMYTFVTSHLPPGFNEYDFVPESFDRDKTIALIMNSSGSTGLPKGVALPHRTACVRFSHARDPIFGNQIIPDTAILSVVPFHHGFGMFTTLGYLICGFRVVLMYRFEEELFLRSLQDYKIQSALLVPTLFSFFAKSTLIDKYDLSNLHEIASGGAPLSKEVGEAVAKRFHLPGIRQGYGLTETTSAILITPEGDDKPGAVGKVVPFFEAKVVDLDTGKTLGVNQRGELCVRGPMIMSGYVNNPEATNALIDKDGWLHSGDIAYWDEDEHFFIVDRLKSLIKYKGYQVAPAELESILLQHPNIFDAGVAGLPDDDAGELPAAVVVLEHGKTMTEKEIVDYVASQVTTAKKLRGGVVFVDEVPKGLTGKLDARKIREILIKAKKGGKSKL
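Purified P. pyralis luciferase, 10 nM final, with Km-level 10 uM D-luciferin and 10 uM ATP in 50 mM Tris acetate pH 7.5, 10 mM Mg acetate, 0.01% Tween-20, 0.05% BSA; 6-point qHTS titration about 60 µM downward; luminescence read.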
ELG1 genotox: qHTS screen for small molecules that induce genotoxicity in human embryonic kidney (HEK293T) cells expressing luciferase-tagged ELG1. HEK293T ELG1-luciferase reporter, luminescence, 16 h. Potency, µM (doses to about 46 µM), usual class: activators. 330,000 compounds, 1.3% hits. AID 504466, 2011; also: nearly all actives have a fitted effect of over 60% in size
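After overnight (16 hr) compound treatment at 37 °C, ELG1-luciferase HEK293T cells were lysed with ONE-Glo; luminescence quantified 30 min later at room temperature.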
p53 reactivation: qHTS assay for re-activators of p53 using a Luc reporter. H1299 p53-A138V BP100-luciferase reporter, luminescence, 24 h. Potency, µM (top dose mostly 92.2 µM), hits mostly activators. 320,000 compounds, 0.063% hits; also: nearly all actives have a fitted effect of over 45% in size
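p53-null H1299 cells stably carrying temperature-sensitive p53-A138V and a BP100-luciferase reporter were pinned with compounds (4-point, 1:5 series) and held 24 hrs at 37 deg C. Luminescence was read 10 min after detection reagent.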
NPC1 promoter act: qHTS Assay for NPC1 Promoter Activators | Huh7 NPC1 promoter luciferase reporter, 24 h | Potency, µM (series often up to 9.22 µM), usual class: activators | 320,000 compounds, 2.4% hits; also: nearly all actives have a fitted effect of over 60% in size
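Readout is luciferase luminescence, reflecting NPC1 promoter activation in stably transfected Huh7 cells after 24 h compound exposure at 37 °C in reduced-serum medium with 10% FBS.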
SMN2 splice enh: qHTS Assay for Enhancers of SMN2 Splice Variant Expression; Potency, µM (series often up to 46.1 µM), usual class: activators; 210,000 compounds, 2.8% hits; AID 1458, 2008; HEK293 SMN2-luciferase splicing reporter, luminescence, 30-36 h; also: nearly all actives have a fitted effect of over 55% in size
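HEK293 cells carry an SMN2 minigene-luciferase reporter in which exon 7 inclusion puts luciferase in frame. Cells were seeded at 2000 cells/well, attached for 10-12 hours, then exposed to compounds for 30-36 hours at 37C before ONE-Glo luminescence.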
Rab9 promoter act: qHTS Assay for Rab9 Promoter Activators; 320,000 compounds, 2.8% hits; Potency, µM (top dose mostly 9.22 µM), most hits filed as activators; AID 485297, 2010; Huh7 Rab9 promoter-luciferase reporter, luminescence, 24 h; also: nearly all actives have a fitted effect of over 60% in size
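Promoter activation is measured as luciferase luminescence in Huh7 cells stably transfected with a Rab9 promoter–luciferase construct, following 24 h compound exposure at 37 °C and 10 min reagent incubation at ambient temperature.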
A number is an active result; 0 = inactive; ? = inconclusive; - = no result shown; [ ] = dose if it differs, or a comment. Most compounds without a hit are left out; they make up all but 7.3% or so of the library. Calls follow the shape of the dose curve; as a rule, active = well fitted curve in the direction sought with a large enough effect; inconclusive = small, poorly fitted or top-dose-only effect, or another doubt; inactive = no such curve, though single readings can be large; an effect the other way counts as inactive or inconclusive.

SMILES	FLuc counter	ELG1 genotox	p53 reactivation	NPC1 promoter act	SMN2 splice enh	Rab9 promoter act
N/C(=N\OS(=O)(=O)c1ccc(Cl)cc1)c1ccccn1	0	23µM	?	0	0	0
Cc1nc(N2CCOCC2)c2c(C(=O)N(C)Cc3ccccc3)c(C)oc2n1	0	-	-	-	-	-
Cc1cc(/C=N/NC(=O)c2cc3ccccc3o2)c(C)n1C	21µM	0	0	0	-	0
Cc1ccc([N+](=O)[O-])cc1S(=O)(=O)Nc1cccc(-c2ccc(N3CCCC3)nn2)c1	19µM	0	0	0	-	0
Cc1cc(C)c(OCC(=O)Nc2ccc3c(c2)OCO3)cc1C	0	?	0	0	-	0
N/C(=N\OC(=O)CCCOc1ccccc1)c1ccccn1	17µM	0	0	0	0	0
COc1ccccc1N1CCN(c2nc3ccc(C(=O)c4ccccc4)cc3n3c(C)nnc23)CC1	0	-	-	-	-	-
O=C(Nc1ncc(Cc2ccccc2Cl)s1)C1CCCO1 (configuration not stated)	9.5µM	?	14µM	3.5µM	13µM	1.4µM
COc1c(OC(C)=O)ccc(/C=N\NC(=O)c2ccc(Br)cc2)c1[N+](=O)[O-]	0	0	0	0	-	0
COC(=O)N1C2(C=CC1(C)C(=O)NCc1ccc(N(C)C)cc1)CCCCC2 (configuration not stated)	-	-	-	-	0	-
C=C(C)Cn1cnc2c(oc3nc4c(cc32)CCCC4)c1=O	21µM	?	0	2.5µM	-	1.6µM
Cc1ccc(-c2cc(C(=O)NCCCn3ccnc3)c3ccccc3n2)s1	16.9µM	0	0	0	0	0
CC(=O)Nc1ccc2c(c1)OCO2	0	0	0	0	0	0
Cc1c(Cc2ccccc2)c(=O)oc2cc(OC(=O)c3ccccc3)ccc12	?	0	0	0	0	0
O=C(N/N=C/c1cccc(Oc2ccccc2)c1)c1cccc(Br)c1	?	0	0	0	0	0
COc1ccc2nc(Nc3nc4cc5c(cc4s3)OCO5)sc2c1	0	0	0	0	?	0
CCN(CC)CC(=O)Nc1ccc2c(c1)N(C(=O)CN(CC)CC)c1ccccc1CC2	0	0	0	0	0	0
Cc1ccc(-c2cc(C(=O)Nc3nccs3)c3ccccc3n2)o1	11µM	0	0	0	0	0
O=C(N/N=C/C(Br)=C/c1ccccc1)c1ccncc1	23.9µM	0	0	0	-	0
N/C(=N\OC(=O)COc1ccc2ccccc2c1)c1ccccn1	?	0	0	0	0	0
Cc1nn(-c2ccccc2)c(C)c1/C=N/NC(=O)c1cc(O)cc(O)c1	19µM	0	0	0	-	0
COc1ccc(OC)c(NC(=O)c2csc(Cl)c2OC)c1	15µM	0	0	0	-	0
O=C(CSc1nnc(-c2ccccc2Br)o1)N1CCOCC1	19µM	?	?	2.8µM	-	4µM
C=CCc1ccc(OCCCCN2CCC(C)CC2)c(OC)c1	0	0	0	0	0	0
CC1=NN(C(N)=S)C(=O)C1N=Nc1ccccc1O (configuration not stated)	0	0	?	0	-	0
SMILES	FLuc counter	ELG1 genotox	p53 reactivation	NPC1 promoter act	SMN2 splice enh	Rab9 promoter act
CC(C)(C)n1cnc2cc(NS(=O)(=O)c3ccccc3)ccc21	0	0	0	0	0	0
Cc1ccc(C2=NC(=O)/C(=C/c3cc(O)c(O)c(Br)c3)S2)cc1	8.5µM	0	0	0	0	0
O=C(CSc1ccc(Cl)cc1)N1CCOCC1	0[2.3 µM]	0	0	0	0	0
CCOC(=O)c1c(C)oc2ncnc(Nc3cc(C)cc(C)c3)c12	0	-	-	-	-	-
O=C(NN1CCOCC1)c1cc(-c2ccccc2)nc2ccccc12	0	0	0	0	0	0
COc1cc(OC)cc(-c2nc3cc(C)ccc3o2)c1	11µM	16µM	?	0	7.1µM	0
O=C(Nc1cc(-c2ccccc2)[nH]n1)c1ccccc1	4.8µM	?	?	0.56µM	-	0.63µM
O=C(Nc1ccccc1C(=O)Nc1ccccc1)c1ccco1	0	0	0	0	-	0
Cc1ccc(CNc2ccc3c(c2)OCO3)cc1	24µM	-	-	-	0	-
COc1ccc(-c2csc(-c3cc4ccccc4oc3=N)n2)cc1	5.4µM	0	0	0	0	0
CN(C)c1ccc(NC2=C([N+](=O)[O-])CS(=O)(=O)C2)cc1	0	0	0	0	0	0
CN1CCN(/C=C2\SC(=S)NC2=O)CC1	0	0	0	0	0	0
Cc1cc(C(=O)Nc2cnc3ccccc3c2)ccc1[N+](=O)[O-]	?	?	0	1.4µM	13µM	2.2µM
O=C(Nc1cccc([N+](=O)[O-])c1)ONC1=NCCCCC1	15.1µM	0	0	0	-	0
COc1ccc(N=c2cc(-c3ccc(OC)cc3)oc3ccccc23)cc1	0	0	0	0	0	0
O=S1(=O)NC2c3ccccc3CC2O1 (configuration not stated)	0	0	0	0	-	0
Cc1cccc(C(=O)Nc2cccc3cccnc23)c1	21µM	0	0	4µM	-	3.2µM
CC(C)(C)n1cnc2cc(NCc3ccccc3O)ccc21	12µM	0	0	0	-	0
Cc1cccc(N/C=C/C(=O)c2ccc(Cl)cc2)c1	0.675µM	?	?	0.562µM	-	0.355µM
COc1ccccc1OCCNC(=O)CNC(=O)c1ccc(Cl)c(Cl)c1	0	0	0	0	-	0
COc1ccc(NC(=O)c2c(C)oc3ccc(O)c(CN4CCN(Cc5ccccc5)CC4)c23)cc1	0	-	-	-	0	-
Cn1ccs/c1=N\C(=O)Nc1ccccc1	11µM	?	0	2.5µM	-	3.2µM
Cc1ccc(C(=O)NCC(c2cccnc2)N2CCc3ccccc3C2)cc1C (configuration not stated)	2.7µM	-	-	-	-	-
Fc1cccc(-c2nnn3c2nc(Cl)c2ccccc23)c1	1.7µM	0	?	0	0	0
CCOc1cc(-c2nc(-c3ccncc3)no2)cc(OCC)c1OCC	0	0	0	0	0	0
SMILES	FLuc counter	ELG1 genotox	p53 reactivation	NPC1 promoter act	SMN2 splice enh	Rab9 promoter act
Cc1ccc(OCCNC(=O)c2cccc(S(=O)(=O)NCc3ccccc3)c2)cc1	0	0	0	0	-	0
O=C(N/N=C/c1c(Cl)[nH]c2ccccc12)c1ccc2c(c1)OCCO2	1.5µM	?	0	?	-	?
CC1CCN(c2oc(-c3cccc4ccccc34)nc2C#N)CC1	?	?	0	?	11µM	?
O=C(NNC(=O)c1ccc(F)cc1F)c1ccc2c(c1)OCO2	?	?	0	0	?	3.2µM
Oc1ccccc1-c1cc(C(F)(F)F)[nH]n1	0	0	0	0	-	0
COc1ccc(Nc2ccc([N+](=O)[O-])cn2)cc1	?	0	-	?	-	?
CN(Cc1ccsc1)C(=O)CCc1nnc(Cc2c[nH]c3ccccc23)o1	0	0	0	0	-	0

From PubChem
